# Test results reported in paper PMC7862700, “An all-to-all approach to the identification of sequence-specific readers for epigenetic DNA modifications on cytosine”.
# Assays:
# Test in all cases: DAPPL (digital affinity profiling via proximity ligation, sequencing); 10 mM Tris-HCl pH 7.5, 50 mM NaCl, 1 mM DTT, 4% glycerol, room temperature, 30 min; GST-TFs on glutathione beads, 16-mer random dsDNA library, 0.1% formaldehyde crosslink after washing; high values mean tight binding
# FLI1 = biological target: T1, FLI1 (Homo sapiens, UniProt Q01543 1-452); conditions: protein: recombinant; tags: N-terminal GST; dsDNA, one strand shown
# T1 sequence: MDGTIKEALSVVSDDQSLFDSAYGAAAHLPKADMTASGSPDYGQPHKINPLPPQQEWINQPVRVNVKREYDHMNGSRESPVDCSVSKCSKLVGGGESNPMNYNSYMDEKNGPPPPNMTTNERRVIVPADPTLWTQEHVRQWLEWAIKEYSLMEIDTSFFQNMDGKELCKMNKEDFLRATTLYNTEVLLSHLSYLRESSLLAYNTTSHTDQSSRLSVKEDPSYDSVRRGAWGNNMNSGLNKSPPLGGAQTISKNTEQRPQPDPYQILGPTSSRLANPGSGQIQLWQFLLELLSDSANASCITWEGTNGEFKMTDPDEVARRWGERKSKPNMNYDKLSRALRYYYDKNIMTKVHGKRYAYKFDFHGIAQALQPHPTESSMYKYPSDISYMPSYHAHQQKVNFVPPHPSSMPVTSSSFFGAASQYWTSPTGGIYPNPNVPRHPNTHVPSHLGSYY
# Method in brief: (§1)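 Human transcription factors fused to GST were expressed in yeast, captured on glutathione beads, given DNA barcodes and pooled with a GST-only negative control. Pools were incubated with 200 nmole of a 16-mer random double-stranded DNA library in Tris/NaCl/DTT/glycerol buffer at room temperature for 30 min. They were then washed, crosslinked with 0.1% formaldehyde, proximity-ligated (BsaI/T4 ligase, 1 h, 37 °C), PCR-amplified and sequenced on an Illumina NextSeq500. Binding signal is each 6-mer's read frequency for a factor divided by its frequency for the GST control.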
# ELK1 = biological target: T2, ELK1 (Homo sapiens, UniProt P19419 1-428); conditions: protein: recombinant; tags: N-terminal GST; dsDNA, one strand shown
# T2 sequence: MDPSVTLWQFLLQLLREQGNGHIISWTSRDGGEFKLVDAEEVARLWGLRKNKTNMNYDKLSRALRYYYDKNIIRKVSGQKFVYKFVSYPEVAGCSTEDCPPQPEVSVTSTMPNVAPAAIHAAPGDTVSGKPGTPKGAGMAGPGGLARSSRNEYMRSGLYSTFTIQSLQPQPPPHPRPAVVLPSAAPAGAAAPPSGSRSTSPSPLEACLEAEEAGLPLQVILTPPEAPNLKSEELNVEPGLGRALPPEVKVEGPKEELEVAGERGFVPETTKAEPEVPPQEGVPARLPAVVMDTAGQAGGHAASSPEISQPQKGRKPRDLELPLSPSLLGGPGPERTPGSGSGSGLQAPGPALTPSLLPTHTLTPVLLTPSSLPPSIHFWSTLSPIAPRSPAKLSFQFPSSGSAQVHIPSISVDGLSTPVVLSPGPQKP
# Method in brief: as §1
# GABPA = biological target: T3, GABPA (Homo sapiens, UniProt Q06546 1-454); conditions: protein: recombinant; tags: N-terminal GST; dsDNA, one strand shown
# T3 sequence: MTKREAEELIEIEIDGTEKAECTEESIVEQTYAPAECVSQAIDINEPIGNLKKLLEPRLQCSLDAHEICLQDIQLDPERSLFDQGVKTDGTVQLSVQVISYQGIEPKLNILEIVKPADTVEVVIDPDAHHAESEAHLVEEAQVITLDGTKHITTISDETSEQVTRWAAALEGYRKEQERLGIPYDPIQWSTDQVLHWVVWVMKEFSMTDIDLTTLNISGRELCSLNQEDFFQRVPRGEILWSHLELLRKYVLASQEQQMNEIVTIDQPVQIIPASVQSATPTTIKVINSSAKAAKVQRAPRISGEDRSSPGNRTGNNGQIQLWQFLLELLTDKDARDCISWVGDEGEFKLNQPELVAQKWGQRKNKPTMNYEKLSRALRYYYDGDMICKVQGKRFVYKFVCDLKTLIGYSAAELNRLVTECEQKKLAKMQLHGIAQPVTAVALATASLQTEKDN
# Method in brief: as §1
# ERG = biological target: T4, ERG (Homo sapiens, UniProt P11308 1-479); conditions: protein: recombinant; tags: N-terminal GST; dsDNA, one strand shown
# T4 sequence: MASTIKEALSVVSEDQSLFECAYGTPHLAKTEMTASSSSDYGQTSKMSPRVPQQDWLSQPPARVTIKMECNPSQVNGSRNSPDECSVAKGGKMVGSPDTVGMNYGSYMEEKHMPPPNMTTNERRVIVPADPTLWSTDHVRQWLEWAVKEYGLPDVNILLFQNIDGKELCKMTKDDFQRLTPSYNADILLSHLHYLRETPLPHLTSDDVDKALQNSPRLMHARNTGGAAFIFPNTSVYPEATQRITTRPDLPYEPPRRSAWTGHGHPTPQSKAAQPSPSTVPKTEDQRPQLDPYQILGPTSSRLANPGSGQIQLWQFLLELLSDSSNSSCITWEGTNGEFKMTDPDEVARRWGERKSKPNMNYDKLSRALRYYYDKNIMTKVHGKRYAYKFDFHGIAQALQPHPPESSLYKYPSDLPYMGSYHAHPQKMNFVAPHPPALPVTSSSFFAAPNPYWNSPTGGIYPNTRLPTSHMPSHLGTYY
# Method in brief: as §1
# ELF1 = ELF1 (Homo sapiens, UniProt P32519 1-619); conditions: protein: recombinant; tags: N-terminal GST; dsDNA, one strand shown
# Method in brief: as §1
# EHF = biological target: T5, EHF (Homo sapiens, UniProt Q9NZC4 1-300); conditions: protein: recombinant; tags: N-terminal GST; dsDNA, one strand shown
# T5 sequence: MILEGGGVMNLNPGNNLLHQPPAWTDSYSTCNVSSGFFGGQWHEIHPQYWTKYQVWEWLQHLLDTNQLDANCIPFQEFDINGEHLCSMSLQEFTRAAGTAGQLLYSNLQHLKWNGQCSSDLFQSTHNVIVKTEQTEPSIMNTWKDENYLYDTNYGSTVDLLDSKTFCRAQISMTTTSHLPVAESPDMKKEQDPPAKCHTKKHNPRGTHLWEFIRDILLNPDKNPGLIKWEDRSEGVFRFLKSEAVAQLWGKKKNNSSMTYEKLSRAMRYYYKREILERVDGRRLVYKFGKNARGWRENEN
# Method in brief: as §1
# SPI1 = SPI1 (Homo sapiens, UniProt P17947 1-270); conditions: protein: recombinant; tags: N-terminal GST; dsDNA, one strand shown
# Method in brief: as §1
# SPIB = SPIB (Homo sapiens, UniProt Q01892 1-262); conditions: protein: recombinant; tags: N-terminal GST; dsDNA, one strand shown
# Method in brief: as §1
# ELK3 = biological target: T6, ELK3 (Homo sapiens, UniProt P41970 1-407); conditions: protein: recombinant; tags: N-terminal GST; dsDNA, one strand shown
# T6 sequence: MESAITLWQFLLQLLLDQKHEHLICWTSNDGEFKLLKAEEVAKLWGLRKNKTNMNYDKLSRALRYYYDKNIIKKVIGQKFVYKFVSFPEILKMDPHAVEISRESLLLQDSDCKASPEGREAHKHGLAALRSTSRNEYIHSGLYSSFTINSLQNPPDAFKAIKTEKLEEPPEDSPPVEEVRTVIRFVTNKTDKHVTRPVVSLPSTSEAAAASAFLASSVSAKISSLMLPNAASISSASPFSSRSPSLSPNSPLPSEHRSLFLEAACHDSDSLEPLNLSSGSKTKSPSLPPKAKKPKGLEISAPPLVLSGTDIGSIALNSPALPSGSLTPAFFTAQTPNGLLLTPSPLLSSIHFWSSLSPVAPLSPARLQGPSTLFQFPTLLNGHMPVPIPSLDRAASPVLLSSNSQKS
# Method in brief: as §1
# FEV = biological target: T7, FEV (Homo sapiens, UniProt Q99581 1-238); conditions: protein: recombinant; tags: N-terminal GST; dsDNA, one strand shown
# T7 sequence: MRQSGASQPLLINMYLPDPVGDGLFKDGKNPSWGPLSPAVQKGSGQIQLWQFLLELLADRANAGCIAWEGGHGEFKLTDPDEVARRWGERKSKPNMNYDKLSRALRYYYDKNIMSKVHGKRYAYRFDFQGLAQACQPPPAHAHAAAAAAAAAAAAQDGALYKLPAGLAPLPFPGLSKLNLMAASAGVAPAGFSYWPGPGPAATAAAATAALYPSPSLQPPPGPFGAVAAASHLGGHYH
# Method in brief: as §1
# ETV5 = ETV5 (Homo sapiens, UniProt P41161 1-510); conditions: protein: recombinant; tags: N-terminal GST; dsDNA, one strand shown
# Method in brief: as §1
# HSF1 = HSF1 (Homo sapiens, UniProt Q00613 1-529); conditions: protein: recombinant; tags: N-terminal GST; chain copies: 3; dsDNA, one strand shown
# Method in brief: as §1
# SPIC = biological target: T8, SPIC (Homo sapiens, UniProt Q8N5J4 1-248); conditions: protein: recombinant; tags: N-terminal GST; dsDNA, one strand shown
# T8 sequence: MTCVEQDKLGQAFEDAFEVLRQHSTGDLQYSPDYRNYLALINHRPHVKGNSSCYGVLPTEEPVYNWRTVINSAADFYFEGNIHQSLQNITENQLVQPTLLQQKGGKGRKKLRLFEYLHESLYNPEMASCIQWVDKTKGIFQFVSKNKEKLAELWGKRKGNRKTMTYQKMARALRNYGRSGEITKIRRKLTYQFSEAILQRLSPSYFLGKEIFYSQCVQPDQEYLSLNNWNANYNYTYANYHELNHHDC
# Method in brief: as §1
# ELF4 = ELF4 (Homo sapiens, UniProt Q99607 1-663); conditions: protein: recombinant; tags: N-terminal GST; dsDNA, one strand shown
# Method in brief: as §1
# ELK4 = biological target: T9, ELK4 (Homo sapiens, UniProt P28324-2 1-405); conditions: protein: recombinant; tags: N-terminal GST; dsDNA, one strand shown
# T9 sequence: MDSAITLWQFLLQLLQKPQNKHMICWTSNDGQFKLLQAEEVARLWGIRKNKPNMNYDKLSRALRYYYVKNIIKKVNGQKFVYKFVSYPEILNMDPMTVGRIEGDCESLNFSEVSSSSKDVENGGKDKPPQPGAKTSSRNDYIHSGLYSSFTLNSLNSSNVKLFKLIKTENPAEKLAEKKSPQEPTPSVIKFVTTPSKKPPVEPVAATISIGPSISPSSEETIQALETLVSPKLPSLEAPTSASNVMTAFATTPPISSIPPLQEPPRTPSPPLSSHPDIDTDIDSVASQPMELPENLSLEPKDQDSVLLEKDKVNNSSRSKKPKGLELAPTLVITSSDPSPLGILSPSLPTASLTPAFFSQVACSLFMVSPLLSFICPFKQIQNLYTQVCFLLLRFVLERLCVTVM
# Method in brief: as §1
# ETV2 = biological target: T10, ETV2 (Homo sapiens, UniProt O00321 1-342); conditions: protein: recombinant; tags: N-terminal GST; dsDNA, one strand shown
# T10 sequence: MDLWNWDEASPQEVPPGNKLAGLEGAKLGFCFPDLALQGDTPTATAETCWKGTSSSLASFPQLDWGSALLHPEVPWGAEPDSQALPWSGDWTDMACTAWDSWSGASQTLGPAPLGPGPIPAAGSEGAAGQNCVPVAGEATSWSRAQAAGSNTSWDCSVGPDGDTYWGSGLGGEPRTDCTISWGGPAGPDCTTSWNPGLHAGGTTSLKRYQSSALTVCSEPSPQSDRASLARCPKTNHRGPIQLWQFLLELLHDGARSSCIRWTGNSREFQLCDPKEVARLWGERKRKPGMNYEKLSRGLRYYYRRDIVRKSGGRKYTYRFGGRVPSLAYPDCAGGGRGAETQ
# Method in brief: as §1
# ELF3 = biological target: T11, ELF3 (Homo sapiens, UniProt P78545 1-371); conditions: protein: recombinant; tags: N-terminal GST; dsDNA, one strand shown
# T11 sequence: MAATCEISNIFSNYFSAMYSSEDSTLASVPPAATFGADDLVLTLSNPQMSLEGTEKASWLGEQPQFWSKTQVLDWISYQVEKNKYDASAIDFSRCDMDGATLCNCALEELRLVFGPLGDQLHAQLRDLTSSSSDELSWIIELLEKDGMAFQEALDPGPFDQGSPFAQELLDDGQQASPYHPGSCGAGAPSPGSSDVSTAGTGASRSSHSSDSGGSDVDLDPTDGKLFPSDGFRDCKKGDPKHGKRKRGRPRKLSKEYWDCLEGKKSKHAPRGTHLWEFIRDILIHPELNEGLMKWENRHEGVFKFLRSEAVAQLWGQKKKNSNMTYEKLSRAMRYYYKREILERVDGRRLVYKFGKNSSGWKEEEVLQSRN
# Method in brief: as §1
# CRX = CRX (Homo sapiens, UniProt O43186 1-299); conditions: protein: recombinant; tags: N-terminal GST; dsDNA, one strand shown
# Method in brief: as §1
# ETV1 = ETV1 (Homo sapiens, UniProt P50549 1-477); conditions: protein: recombinant; tags: N-terminal GST; dsDNA, one strand shown
# Method in brief: as §1
# Chain of SPIB (Q01892 whole entry): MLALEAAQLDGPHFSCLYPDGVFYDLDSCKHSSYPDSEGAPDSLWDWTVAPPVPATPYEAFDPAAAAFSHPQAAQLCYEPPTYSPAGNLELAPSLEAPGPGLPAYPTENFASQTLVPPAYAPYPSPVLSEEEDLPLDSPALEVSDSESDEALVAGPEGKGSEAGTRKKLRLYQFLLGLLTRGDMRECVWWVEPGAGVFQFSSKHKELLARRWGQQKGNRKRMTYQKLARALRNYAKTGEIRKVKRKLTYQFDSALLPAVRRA
# Chain of ELF4 (Q99607 whole entry): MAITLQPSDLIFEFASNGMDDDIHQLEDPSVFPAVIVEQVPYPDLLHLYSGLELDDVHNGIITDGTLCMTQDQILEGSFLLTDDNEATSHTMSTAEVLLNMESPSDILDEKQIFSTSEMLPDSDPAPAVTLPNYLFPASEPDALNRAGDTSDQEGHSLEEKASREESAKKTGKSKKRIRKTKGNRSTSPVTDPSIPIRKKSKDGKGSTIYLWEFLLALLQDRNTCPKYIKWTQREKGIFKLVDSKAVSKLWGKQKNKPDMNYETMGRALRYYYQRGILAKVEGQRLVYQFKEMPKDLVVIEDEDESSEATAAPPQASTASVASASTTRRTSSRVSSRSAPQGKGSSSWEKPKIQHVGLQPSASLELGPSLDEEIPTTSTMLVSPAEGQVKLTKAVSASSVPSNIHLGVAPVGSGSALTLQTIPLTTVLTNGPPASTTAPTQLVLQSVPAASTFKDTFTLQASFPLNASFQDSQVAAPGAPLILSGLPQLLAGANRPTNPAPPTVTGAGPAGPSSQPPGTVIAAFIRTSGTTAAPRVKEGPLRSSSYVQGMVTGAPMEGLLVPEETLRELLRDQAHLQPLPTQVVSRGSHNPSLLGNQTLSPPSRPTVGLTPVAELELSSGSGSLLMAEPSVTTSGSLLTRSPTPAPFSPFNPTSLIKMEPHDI
# Chain of HSF1 (Q00613 whole entry): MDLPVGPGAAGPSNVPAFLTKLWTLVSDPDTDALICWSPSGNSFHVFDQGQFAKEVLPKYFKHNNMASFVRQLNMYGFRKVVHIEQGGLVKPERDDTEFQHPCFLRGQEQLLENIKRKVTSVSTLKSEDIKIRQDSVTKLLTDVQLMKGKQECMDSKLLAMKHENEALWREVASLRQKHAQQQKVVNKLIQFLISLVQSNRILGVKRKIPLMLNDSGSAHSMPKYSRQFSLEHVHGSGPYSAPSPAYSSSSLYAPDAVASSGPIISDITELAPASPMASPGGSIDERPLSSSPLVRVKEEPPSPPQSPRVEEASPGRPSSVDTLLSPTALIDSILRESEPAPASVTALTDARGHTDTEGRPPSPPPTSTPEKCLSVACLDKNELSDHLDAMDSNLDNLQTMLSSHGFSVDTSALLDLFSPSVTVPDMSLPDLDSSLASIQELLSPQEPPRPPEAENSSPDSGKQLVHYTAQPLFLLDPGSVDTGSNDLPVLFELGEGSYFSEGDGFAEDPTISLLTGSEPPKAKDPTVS
# Chain of ETV1 (P50549 whole entry): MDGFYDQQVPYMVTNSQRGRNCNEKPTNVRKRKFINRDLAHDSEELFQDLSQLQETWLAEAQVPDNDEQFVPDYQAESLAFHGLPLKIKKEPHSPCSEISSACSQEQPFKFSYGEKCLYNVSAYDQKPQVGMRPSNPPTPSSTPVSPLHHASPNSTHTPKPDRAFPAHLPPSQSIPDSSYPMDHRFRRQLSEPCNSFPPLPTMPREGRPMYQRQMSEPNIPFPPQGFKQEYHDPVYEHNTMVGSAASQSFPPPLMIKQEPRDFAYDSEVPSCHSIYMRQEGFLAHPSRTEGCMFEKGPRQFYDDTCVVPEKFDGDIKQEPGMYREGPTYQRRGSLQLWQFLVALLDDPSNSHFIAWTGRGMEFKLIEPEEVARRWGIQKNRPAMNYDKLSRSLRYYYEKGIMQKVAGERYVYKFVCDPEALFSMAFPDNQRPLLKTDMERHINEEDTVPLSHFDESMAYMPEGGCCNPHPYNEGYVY
# Chain of ELF1 (P32519 whole entry): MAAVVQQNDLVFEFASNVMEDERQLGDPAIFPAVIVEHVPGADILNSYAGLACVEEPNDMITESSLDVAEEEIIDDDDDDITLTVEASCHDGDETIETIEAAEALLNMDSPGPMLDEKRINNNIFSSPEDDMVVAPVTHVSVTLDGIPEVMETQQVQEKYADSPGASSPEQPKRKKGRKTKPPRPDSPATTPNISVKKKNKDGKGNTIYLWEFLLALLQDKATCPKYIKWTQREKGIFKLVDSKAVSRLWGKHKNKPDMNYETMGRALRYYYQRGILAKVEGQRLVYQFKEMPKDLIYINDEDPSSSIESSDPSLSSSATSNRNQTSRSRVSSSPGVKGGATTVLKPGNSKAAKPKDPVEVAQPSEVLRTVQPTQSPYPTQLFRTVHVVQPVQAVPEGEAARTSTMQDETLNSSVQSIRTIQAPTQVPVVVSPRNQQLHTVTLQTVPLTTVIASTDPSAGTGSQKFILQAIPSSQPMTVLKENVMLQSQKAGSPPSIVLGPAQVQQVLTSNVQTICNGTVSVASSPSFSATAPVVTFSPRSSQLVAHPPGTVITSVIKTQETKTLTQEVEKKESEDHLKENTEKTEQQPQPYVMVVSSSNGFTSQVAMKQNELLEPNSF
# Chain of ETV5 (P41161 whole entry): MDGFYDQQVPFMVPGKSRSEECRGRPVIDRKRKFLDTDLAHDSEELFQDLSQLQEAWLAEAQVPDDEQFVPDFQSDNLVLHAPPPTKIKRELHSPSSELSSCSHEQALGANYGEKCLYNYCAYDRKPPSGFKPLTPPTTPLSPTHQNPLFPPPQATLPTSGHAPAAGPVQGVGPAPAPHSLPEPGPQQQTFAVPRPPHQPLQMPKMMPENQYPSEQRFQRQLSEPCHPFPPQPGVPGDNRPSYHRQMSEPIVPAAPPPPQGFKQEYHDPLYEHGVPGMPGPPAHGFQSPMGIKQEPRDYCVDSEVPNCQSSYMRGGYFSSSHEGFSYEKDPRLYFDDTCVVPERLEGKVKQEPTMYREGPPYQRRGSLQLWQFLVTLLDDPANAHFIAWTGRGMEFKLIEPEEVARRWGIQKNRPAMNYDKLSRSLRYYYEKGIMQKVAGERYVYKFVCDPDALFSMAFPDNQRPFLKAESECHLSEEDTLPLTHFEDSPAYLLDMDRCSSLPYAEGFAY
# Chain of CRX (O43186 whole entry): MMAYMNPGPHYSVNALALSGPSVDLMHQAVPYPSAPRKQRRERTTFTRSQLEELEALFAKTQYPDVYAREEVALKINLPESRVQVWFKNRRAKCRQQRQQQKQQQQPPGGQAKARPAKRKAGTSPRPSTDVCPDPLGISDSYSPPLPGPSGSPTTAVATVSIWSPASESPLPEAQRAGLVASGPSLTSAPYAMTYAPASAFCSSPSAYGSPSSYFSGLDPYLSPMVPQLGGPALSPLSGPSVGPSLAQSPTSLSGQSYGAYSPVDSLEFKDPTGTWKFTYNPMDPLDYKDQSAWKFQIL
sequence,measurement,setting,value
ATACAA,binding signal,FLI1,"1.19 fold enrichment (6-mer frequency, TF over GST control)"
same,binding signal,ELK1,"1.15 fold enrichment (6-mer frequency, TF over GST control)"
same,binding signal,GABPA,"1.14 fold enrichment (6-mer frequency, TF over GST control)"
same,binding signal,ERG,"1.1 fold enrichment (6-mer frequency, TF over GST control)"
same,binding signal,ELF1,"1.21 fold enrichment (6-mer frequency, TF over GST control)"
same,binding signal,EHF,"1.15 fold enrichment (6-mer frequency, TF over GST control)"
same,binding signal,SPI1,"1.07 fold enrichment (6-mer frequency, TF over GST control)"
same,binding signal,SPIB,"1.09 fold enrichment (6-mer frequency, TF over GST control)"
same,binding signal,ELK3,"1.31 fold enrichment (6-mer frequency, TF over GST control)"
same,binding signal,FEV,"1.09 fold enrichment (6-mer frequency, TF over GST control)"
same,binding signal,ETV5,"1.15 fold enrichment (6-mer frequency, TF over GST control)"
same,binding signal,HSF1,"1.03 fold enrichment (6-mer frequency, TF over GST control)"
same,binding signal,SPIC,"1.06 fold enrichment (6-mer frequency, TF over GST control)"
same,binding signal,ELF4,"1.17 fold enrichment (6-mer frequency, TF over GST control)"
same,binding signal,ELK4,"1.08 fold enrichment (6-mer frequency, TF over GST control)"
same,binding signal,ETV2,"1.04 fold enrichment (6-mer frequency, TF over GST control)"
same,binding signal,ELF3,"1.16 fold enrichment (6-mer frequency, TF over GST control)"
same,binding signal,CRX,"1.07 fold enrichment (6-mer frequency, TF over GST control)"
same,binding signal,ETV1,"1.13 fold enrichment (6-mer frequency, TF over GST control)"
